# Source: PubChem BioAssay (Center for Chemical Genomics, University of Michigan)
# Dicer inh – inhibitors of Dicer pre-microRNA processing, primary screen, biochemical, cat-ELCCA, chemiluminescence; Endoribonuclease Dicer (Homo sapiens), Q9UPY3; cat-ELCCA pre-miR-21 Dicer processing; active compounds read high; z-score at 25 µM; 6% of 47,000 active; in the data active = z-score above about 3, passing the limit was not always enough;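 note: plate controls were vehicle for no effect and no enzyme for full effect; higher signal means more uncleaved substrate so more Dicer inhibition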
# * = called active by the depositor. Many of the other results were omitted from the sample, so hits are more common in it than they were.
SMILES,Dicer inh
CCOc1c(Nc2ccccc2O)c(=O)c1=O,4.1*
Cc1cc(C)cc(OC(=O)c2ccc(Cl)c(Cl)c2)c1,1.5
CCOc1cccc2c1OC(c1cccnc1)N1N=C(c3ccccc3)CC21 (stereo not given),1.1
COc1ccc(OCc2nnc(NC(=O)Nc3ccc(F)cc3)s2)cc1,1.9
Cc1ccc(C2CC(c3c(-c4ccccc4)c4cc(Cl)ccc4[nH]c3=O)=NN2S(C)(=O)=O)cc1 (stereo not given),2
CNC(=O)c1ncnnc1N(C)C(=O)NCc1ccccc1,0.99
COCCCN1C(=O)C(=O)/C(=C(\O)c2ccc(OC)cc2)C12C(=O)N(C)c1ccccc12 (stereo not given),2.6
CCOCCOC(=O)C1=C(C)NC2=C(C(=O)CC(C)(C)C2)C1c1ccc(CC)cc1 (stereo not given),-0.52
CCN(CC)c1ccc(C2N=C(N)Nc3nc4ccccc4n32)cc1 (stereo not given),1.2
CCOC(=O)c1cnc2cc(Cl)c(F)cc2c1OCC,1.9
O=C(c1nc2nc(-c3ccccc3)cc(C(F)(F)F)n2n1)N1CCOCC1,-0.57
Cc1cccc(NC2=NS(=O)(=O)c3ccccc32)c1,2.7
O=C(NC(=S)Nc1c(Cl)cc(Cl)cc1Cl)c1ccccc1,-1.2
CCOc1ccc(C2c3c(oc4ccccc4c3=O)C(=O)N2c2nncs2)cc1OC (stereo not given),-0.25
O=c1oc2ccccc2n1-c1nc2ccccc2o1,5.6*
CC(C)N(CCC#N)C(=O)Nc1ccccc1,-1.4
CCCCCNS(=O)(=O)c1cccc2c(N)cccc12,-2
O=C(O)CSc1nnc2c(n1)[nH]c1ccccc12,-0.46
Cc1ccc2c(C)c(C(=O)N(Cc3ccc(N(C)C)cc3)C3CCS(=O)(=O)C3)oc2c1 (stereo not given),5.1*
CNC(=S)N/N=C/c1ccc(Cl)cc1,-1.2
O=C1c2ccccc2S(=O)(=O)N1CCCCN1CCN(c2ncccn2)CC1,0.08
COC(=O)c1cn(CCOc2ccccc2)c2ccccc12,3.1*
CCOC(=O)c1ccc(-n2sc3c(c2=S)-c2ccccc2NC3(C)C)cc1,0.62
COC(=O)C1=C(C)NC2=C(C(=O)CC(C)(C)C2)C1c1ccccc1Cl (stereo not given),0.16
CCOC(=O)c1csc(-c2ccc(C(F)(F)F)cc2Cl)n1,0.85
SMILES,Dicer inh
CNS(=O)(=O)c1ccccc1S(=O)(=O)c1ccccc1C(=O)O,-3
CCC(C(=O)NNC(=O)c1ccc(OC)cc1)c1ccccc1 (stereo not given),38
Cc1ccc(CSC2=NCCCN2)cc1,1.1
Nc1nc2ccccc2n1Cc1ccccc1,-0.02
CC(C)(C)NCC(=O)Nc1cc(Cl)cc(Cl)c1,-0.07
N#CC1=C2N=C(N)c3ccccc3N2C2=C(C(=O)CC(c3ccccc3)C2)C1c1ccc2c(c1)OCO2 (stereo not given),3.4*
Cc1c(C(=O)Nc2ccc(Cl)cc2)cc(-c2ccccc2)n1-c1ccccc1,-0.69
CC(C)(C)NC(=O)CSc1nc2ccccc2[nH]1,4.9*
CCSc1nnc2c(n1)OC(CC)=Nc1ccccc1-2,-1.2
O=C(O)c1c(-c2ccccc2)c2oc3ccccc3c2[nH]c1=O,4.4*
C=C1c2ccccc2C(=O)N1c1ccc(C(F)(F)F)cc1,0.85
CSCc1ccc(C(=O)Nc2ccc(C)cc2O)cc1,2.6
Cc1cc2c(cc1C)CSC(c1ccc(Cl)c(Cl)c1)SC2,0.57
O=C(CCc1ccccc1)NC1CCSC1=O (stereo not given),0.1
Cc1[nH]c2ccccc2c1C(=O)CSc1nnc(C)n1-c1ccccc1,2.8
Cc1ccc(-c2nc(C#N)c(NCc3ccccc3)o2)cc1,-2.5
O=C(C1=C2c3[nH]c4ccccc4c3CCN2C(=O)CC1)c1ccccc1,-2.5
O=C(Nc1csc(C(F)(F)F)c1-c1ccccc1)c1ccco1,4.4*
Cc1cc(C)nc(NC(=O)CN2C(=O)C3CCCCC3C2=O)n1 (stereo not given),1.6
CN(Cc1ccccc1)C(=O)c1ccc([N+](=O)[O-])o1,3*
COc1ccc(OCCn2c(C)nc3ccccc32)cc1,0.43
CCOC(=O)CSc1nc2sc3c(c2c(=O)n1-c1ccccc1)CCN(C)C3,2.5
Cc1nn(C(=O)c2ccc(Cl)cc2)c(C)c1Sc1nnc(C(F)(F)F)n1C,0.29
CCOC(=O)CNC(=O)CSc1nc2ccccc2s1,-0.2
CCSCCOC(=O)C1=C(C)NC2=C(C(=O)CC(C)(C)C2)C1c1cccs1 (stereo not given),0.06
SMILES,Dicer inh
COc1cccc(/C=N\NC(=S)NC(C)(C)C)c1OCc1ccccc1,-1.4
O=C(CSc1nc2ccccc2[nH]1)N1CCc2ccccc21,3.1*
CC(=O)OC(OC(C)=O)c1ccc(S(C)(=O)=O)cc1,0.18
Cn1c(=O)c2c(nc(Br)n2Cc2ccc(Cl)cc2)n(C)c1=O,4.2*
COc1ccc(Cl)cc1NC(=O)c1nn(C)cc1[N+](=O)[O-],-0.11
Cc1sc2nc(-c3ccccc3)oc(=O)c2c1C,1.5
CCn1nc(C)cc1-c1n[nH]c(=S)o1,0.96
CC(C)(C)NC(=O)NC(=O)c1ccc(Oc2ccc(C(F)(F)F)cc2[N+](=O)[O-])cc1,3.8*
